This is an account of results in PubChem BioAssay (NCATS).

Each structure is given as a SMILES string. Records with an inconclusive call do not appear. Where a call stands in place of a potency, no number is given. Active and inactive are the calls of the source. Calls follow the shape of the dose curve; as a rule, active = well fitted inhibition curve with a large enough effect; inconclusive = small, poorly fitted or top-dose-only effect; inactive = no such curve, though single readings can be large or run the other way.
Potency is read from the fitted curve at half-maximal effect.

The nature of this assay: Primary qHTS for inhibitors of nuclear receptor binding SET domain protein 2 (NSD2) in an RCH-ACV wild type WT cells (2C) (AID 1645877). Also: nearly all actives have a fitted effect of over 70% in size. As to conditions: RCH-ACV (leukaemia line) NSD2 WT (2C) viability, CellTiter-Glo, 72 h; series mostly up to 44.9 µM; activity change, negative = cell killing: at the top concentration.
For `NCc1c[nH]c(=S)n1[C@H]1CCc2c(F)cc(F)cc2C1`, the “activity change, negative = cell killing” value is -14.7% (inactive).
`O=[N+]([O-])c1ccc(Nc2ccccc2-c2ccccc2)c2nonc12`: the Potency was 20.9 µM (active).
Consider `COc1nc(C)cnc1NS(=O)(=O)c1cccnc1-c1ccc(-c2nnco2)cc1`, for which the call was inactive.
Take `CN1C(=O)C(Cc2c[nH]c3ccccc23)NC1=S` (centres undefined): the Potency result was “inactive”.
